Measurements from PubChem BioAssay (NCI).
This is part of a sample that, as a whole, favours compounds with a hit. Of some 83,000 tested, about 20% had one in any assay.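 A percent growth of 40 corresponds to 60% growth inhibition; 0 means no net growth; -100 means all cells died. Active threshold: below 10.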 Unmarked numbers belong to inactive results. The source made the active and inactive calls.

Columns and labels:
Experiment in all cases: NCI-60 one-dose screen, 48 h (100 = growth as untreated, 0 = no growth, -100 = all killed)
Conditions in all cases: 10 µM
[1] = system: NCI-H23 lung
[2] = system: NCI-H226 lung
[3] = system: HOP-62 NSCLC
[4] = system: NCI-H460 lung
[5] = system: HOP-92 NSCLC
[6] = system: NCI-H522 lung
[7] = system: A549/ATCC NSCLC
[8] = system: 786-0 renal
[9] = system: COLO 205 colon
[10] = system: DU-145 prostate
[11] = system: K-562 leukemia
[12] = system: MALME-3M melanoma
[13] = system: MDA-MB-231 breast
[14] = system: RXF 393 renal
[15] = system: SF-268 CNS
[16] = system: SF-295 CNS
[17] = system: SF-539 CNS
[18] = system: UACC-257 melanoma
[19] = system: M14 melanoma
[20] = system: NCI-H322M lung

Row | SMILES | growth [1] | growth [2] | growth [3] | growth [4] | growth [5] | growth [6] | growth [7] | growth [8] | growth [9] | growth [10] | growth [11] | growth [12] | growth [13] | growth [14] | growth [15] | growth [16] | growth [17] | growth [18] | growth [19] | growth [20]
1 | CS(=O)(=O)Nc1ccc(-c2ccc3c(c2)ncn3-c2ccc(NC(=O)Nc3ccc(Cl)c(C(F)(F)F)c3)cc2)cc1 | -70.3% (active) | -51% (active) | -87.1% (active) | 0.554% (active) | -43.5% (active) | -87.6% (active) | -75.1% (active) | -77.9% (active) | -90.4% (active) | -4.47% (active) | -26% (active) | -80.8% (active) | -84.6% (active) | -57.5% (active) | 2.56% (active) | -77.5% (active) | -88.8% (active) | -57.2% (active) | -95.3% (active) | –
2 | CCOC(=O)CNC(=O)CN(Cc1ccccc1)C(=O)[C@@]1(C)CCC[C@]2(C)[C@H]3C[C@H]4C(C(C)C)=C[C@]3(CC[C@H]21)[C@@H]1C(=O)OC(=O)[C@@H]14 | 46.6% | 71.3% | – | – | 74.6% | 35.6% | 53.9% | 84.7% | 103% | 92.8% | 24.9% | 101% | 88.1% | – | 92.7% | 48.6% | 91.8% | 89.5% | 73.3% | 106%
3 | COc1cc2c(cc1OC)/C(=C\c1sc(Nc3ccc(O)cc3)nc1O)C(C(=O)O)=N2 | 47% | 63.7% | – | 18.2% | 36.4% | -18.3% (active) | 56.4% | 29.1% | -30.7% (active) | 6.39% (active) | 11.2% | 12.8% | 29.8% | 25% | 54.2% | 11.9% | -20.2% (active) | 48.8% | 4.93% (active) | 53.8%
4 | Cc1nc(Nc2nc(C)c3ccc(OCCN4CCOCC4)cc3n2)[nH]c(=O)c1C | -66.6% (active) | -47.2% (active) | -34.5% (active) | 2.14% (active) | 3.9% (active) | -52.3% (active) | 6.61% (active) | -25.1% (active) | 0.287% (active) | 14.9% | 14.1% | -69.8% (active) | -67.1% (active) | -78% (active) | 9.74% (active) | -29.3% (active) | -61.7% (active) | -14.9% (active) | 18% | –
5 | CN1CCN(c2ccc(Nc3nc(NCCCNC(=O)C4CCCCC4)c4sccc4n3)cc2)CC1 | 60.3% | 81.6% | – | 52.9% | 25.4% | 79.4% | 59.5% | 3.18% (active) | 68.8% | 67.5% | – | -97.1% (active) | 39% | -36% (active) | 62.2% | 38.4% | -77.9% (active) | -30.7% (active) | -8.5% (active) | 70%
6 | Cc1ccc(NCC(=O)Nn2c(COc3ccccc3)nc3ccccc3c2=O)cc1 | 67.8% | 66.3% | – | 81.4% | 58.1% | 71.7% | 77.9% | 66.4% | 85% | 85.9% | 88.2% | 80.8% | 62% | 51.3% | 49.8% | 58% | 51.4% | 83.6% | 93.3% | 85.9%
7 | O=C(CS(=O)(=O)c1oc(-c2ccc(Cl)cc2)nc1S(=O)(=O)c1ccc(Cl)cc1)N1CCOCC1 | 48.9% | 78.2% | – | 107% | -25.5% (active) | -14.8% (active) | 83.7% | 40.3% | 10.5% | 32.3% | – | -71.3% (active) | -1.43% (active) | -76.1% (active) | 84.6% | 85% | 21.5% | 73.9% | 24.4% | 93.5%
8 | COC(=O)c1c(C(=O)OC)c2n(c1C)[C@@H]([C@@H](C)[C@H]1CC[C@H]3[C@@H]4CCC5=CC(=O)CC[C@]5(C)[C@H]4CC[C@]13C)SC2 | 25% | 15.7% | – | 25.1% | 26.3% | – | 37.1% | 73.4% | 16% | 57.8% | 15.7% | 62.5% | 56.7% | – | 56.4% | 24.7% | 59% | 19.5% | 25.2% | 72.8%
9 | CCOC(=O)C1=C(N)N(c2ccccc2)C2=C(C(=O)CC(C)(C)C2)C1c1ccccc1OC (configuration not stated) | 98.3% | 101% | – | 115% | 114% | 95.3% | 103% | 97.7% | 128% | 99.6% | 97.2% | 91.3% | 92.5% | – | 114% | 89.2% | 92.6% | 107% | 111% | 94%
10 | CCCn1c(=O)c2[nH]c(-c3ccc(OCc4nc5ccccc5[nH]4)cc3)nc2n(CCC)c1=O | 32.5% | -30.3% (active) | – | 6.69% (active) | -6.45% (active) | 20.9% | 38.6% | -48.5% (active) | 89.1% | 54% | 76% | -36.4% (active) | -42.6% (active) | – | 38% | 37.4% | -44.3% (active) | 82.3% | 73.7% | 59.7%
11 | COC1=C[C@]23CCC(=O)N2CCc2cc4c(cc2[C@@H]3[C@@H]1OC(=O)CCCC(C)C)OCO4 | 53.2% | 23.3% | – | – | 95.6% | -2.41% (active) | 49.9% | 80.5% | 68% | 84.2% | 17.6% | 4.86% (active) | 98.5% | – | 133% | 69.9% | 11.3% | 78.9% | 57.1% | 108%
12 | O=C(c1ccc(Cl)cc1)C1[C@H](c2ccc(Br)cc2)[C@@H](c2ccccc2)NC12C(=O)Nc1ccc(Cl)cc12 (some centres not stated) | -83.6% (active) | -85.6% (active) | – | -63% (active) | -69.2% (active) | -79.5% (active) | -44% (active) | -68% (active) | -87.7% (active) | -27.9% (active) | -31.2% (active) | -97.7% (active) | -95.3% (active) | -88.8% (active) | -7.66% (active) | -84% (active) | -58.5% (active) | -49.4% (active) | 6.42% (active) | -28.6% (active)
13 | CCOC(=O)C(Cc1ccccc1)N1C(=O)/C(=C/N2N=C(c3ccc(OC)cc3)CC2c2ccc3ccccc3c2)SC1=S (configuration not stated) | -55.5% (active) | -41.8% (active) | – | -3.96% (active) | -8.32% (active) | 1.04% (active) | 21.7% | 13.8% | -86% (active) | 30.7% | 11.9% | -27.2% (active) | 3.55% (active) | – | 30.2% | -78.2% (active) | -27.2% (active) | 1.02% (active) | 7.24% (active) | 18.2%
14 | O=c1[nH]c2ccccc2cc1CSc1ccc(Nc2nccc(-c3ccc(Cl)cc3)n2)cc1 | -26.6% (active) | -70.5% (active) | – | -59.6% (active) | -68.1% (active) | 2.64% (active) | -39.7% (active) | -80.1% (active) | -16% (active) | -52% (active) | 36.2% | -54.3% (active) | -56.1% (active) | – | 2.16% (active) | -90.8% (active) | -89% (active) | 54.1% | 30.8% | 0.401% (active)
15 | CN(C)CCNC(=O)OCCCCOc1cc(O)c2c(=O)cc(-c3ccccc3)oc2c1 | -2.08% (active) | 12.1% | – | -33.9% (active) | -42.6% (active) | -77% (active) | 4.88% (active) | -34.5% (active) | -46.4% (active) | -27% (active) | 8.72% (active) | -96.8% (active) | -77.8% (active) | – | -44.9% (active) | -90.5% (active) | -100% (active) | -79.7% (active) | -75.1% (active) | -31.2% (active)
16 | CC(=O)NS(=O)(=O)c1ccc(NC(=O)CSC2=NC(c3ccccc3)C(C(C)=O)=C(C)N2)cc1 (configuration not stated) | 97.5% | 109% | – | 121% | 134% | 98.4% | 98.1% | 103% | 126% | 120% | 104% | 103% | 110% | – | 107% | 101% | 107% | 106% | 107% | 105%
17 | O=C(CSc1nnc(-c2ccc3nc(-c4ccccc4)[nH]c3c2)o1)Nc1ccc(Br)cc1 | 54.2% | 80.2% | – | – | 135% | 61.2% | 66.2% | 66.7% | 81.1% | 78.2% | 18.4% | 5.76% (active) | 52.3% | – | 87.8% | 74.3% | 8.7% (active) | 98.8% | 52.3% | 86.3%
